Assay results from PubChem BioAssay AID1053173 (Broad Institute, 2014).
Screen size: about 1,500 compounds; about 390 (26%) were called active. The rule behind the calls is not given here. A selection follows. Entries that show only a call come without a potency. Potency and affinity values are given separately.

Each molecule was assayed against Histone-lysine N-methyltransferase NSD2 (Homo sapiens) (UniProt O96028) (assay: blockers of NSD2 H4 peptide methylation – biochemical, AlphaScreen, cherry-picked samples, dose response (AID 1053173)). Details: 120 min; series mostly up to 10 µM.
Histone-lysine N-methyltransferase NSD2 (Homo sapiens), sequence (O96028 whole entry, looked up): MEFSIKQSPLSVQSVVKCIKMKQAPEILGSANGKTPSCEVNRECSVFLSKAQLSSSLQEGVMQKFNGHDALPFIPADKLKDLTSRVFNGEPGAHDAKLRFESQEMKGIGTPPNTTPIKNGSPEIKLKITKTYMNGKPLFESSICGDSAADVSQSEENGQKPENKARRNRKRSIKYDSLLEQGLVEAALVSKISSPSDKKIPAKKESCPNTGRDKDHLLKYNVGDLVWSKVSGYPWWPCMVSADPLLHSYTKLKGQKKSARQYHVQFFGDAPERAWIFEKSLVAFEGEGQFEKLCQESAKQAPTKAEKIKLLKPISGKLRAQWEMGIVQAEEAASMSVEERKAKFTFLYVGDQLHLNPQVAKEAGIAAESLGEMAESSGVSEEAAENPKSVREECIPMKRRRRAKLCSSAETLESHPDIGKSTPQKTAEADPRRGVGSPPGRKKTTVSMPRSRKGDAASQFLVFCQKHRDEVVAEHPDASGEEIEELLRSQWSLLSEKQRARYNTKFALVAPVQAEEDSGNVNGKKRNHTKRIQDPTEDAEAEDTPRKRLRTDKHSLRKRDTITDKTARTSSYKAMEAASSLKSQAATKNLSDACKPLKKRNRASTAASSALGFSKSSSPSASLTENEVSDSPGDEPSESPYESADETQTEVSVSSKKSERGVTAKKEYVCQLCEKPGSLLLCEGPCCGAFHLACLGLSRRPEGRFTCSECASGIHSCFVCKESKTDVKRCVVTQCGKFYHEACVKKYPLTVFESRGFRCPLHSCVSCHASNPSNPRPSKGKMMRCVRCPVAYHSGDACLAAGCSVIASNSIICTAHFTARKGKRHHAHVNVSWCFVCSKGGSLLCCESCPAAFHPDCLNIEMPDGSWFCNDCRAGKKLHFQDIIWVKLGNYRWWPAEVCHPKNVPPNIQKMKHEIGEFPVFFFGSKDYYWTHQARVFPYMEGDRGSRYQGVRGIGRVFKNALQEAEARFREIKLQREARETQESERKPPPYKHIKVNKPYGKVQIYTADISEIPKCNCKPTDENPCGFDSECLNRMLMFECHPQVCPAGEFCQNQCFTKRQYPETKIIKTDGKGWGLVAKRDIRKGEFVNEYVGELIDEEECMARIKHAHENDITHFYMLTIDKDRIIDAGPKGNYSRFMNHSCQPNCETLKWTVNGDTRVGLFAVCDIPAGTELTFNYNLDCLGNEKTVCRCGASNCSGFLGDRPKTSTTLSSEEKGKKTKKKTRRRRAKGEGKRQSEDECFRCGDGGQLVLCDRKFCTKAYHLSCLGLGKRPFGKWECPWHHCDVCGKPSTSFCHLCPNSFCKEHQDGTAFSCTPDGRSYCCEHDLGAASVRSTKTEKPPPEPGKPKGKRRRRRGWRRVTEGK
For `O=C(O)c1cc(N/N=C/c2ccc3c(c2)OCO3)ccc1Cl`, the outcome was “inactive”. With `O=c1cc(C=NNc2ccccc2)[nH]c(=O)[nH]1` the outcome was “inactive”. In the case of `Cc1noc(C)c1S(=O)(=O)N1CCN(S(=O)(=O)c2ccccc2C#N)CC1`, the outcome is reported as “inactive”. For `CCCC(CCC(=O)Nc1cccc([N+](=O)[O-])c1)C(=O)O` (stereo not given), the outcome was “inactive”. With `COc1cc(C(=O)Oc2cccc(/C=N/NC(=O)c3cccnc3)c2)cc(OC)c1OC` the outcome was “inactive”. In the case of `CNC(=S)NC(CC(=O)OC)c1ccc2c(c1)OCO2` (stereo not given), the outcome is reported as “inactive”. `CC[n+]1c(/C=C/Nc2ccccc2)oc2ccccc21` was tested, and the outcome was “inactive”. In the case of `Cc1cc(Cl)c(OCCN2C(=O)NC(C)(C)C2=O)c(Br)c1`, the outcome is reported as “inactive”. `COc1ccc(/C=C/C(=O)OCC(=O)NCC2CCCO2)cc1` (stereo not given) was tested, and the outcome was “inactive”. `COc1ccccc1CN(Cc1cc2cc3c(cc2[nH]c1=O)OCCO3)Cc1nnnn1Cc1ccco1` was tested, and the outcome was “inactive”. In the case of `CCOC(=O)CN(C(=O)COc1nc(-c2ccccc2)cc(C)c1C#N)c1ccccc1`, the outcome is reported as “inactive”. `COc1ccc(C(=O)Cc2nnc(C)s2)cc1` was tested, and the outcome was “inactive”. For `COc1ccc(C(=O)Nc2ccc3[nH]ccc3c2)cc1OC`, the outcome was “inactive”. With `COc1cc(N)c(C(=O)c2nccc3cc(OC)c(OC)cc23)cc1OC` the outcome was “inactive”. `C/C(=N/NC(=O)CCc1ccccc1)c1ccco1` was tested, and the outcome was “inactive”. `Cc1ccccc1NC(=O)CN1CCC(C(=O)c2ccc3c(c2)OCCO3)CC1` was tested, and the outcome was “inactive”. With `COc1ccc(C2=NNC(c3cccs3)=Nc3ccc(OC)cc32)cc1` the outcome was “inactive”. For `COc1ccc(-n2nnnc2-c2cnc(N3CCCC3)nc2C(F)(F)F)cc1`, the outcome was “inactive”. For `Cc1cc(C)n(-c2ncccc2[N+](=O)[O-])n1`, the outcome was “inactive”. For `O=[N+]([O-])c1cc2ncccc2c2ncccc12`, the outcome was “inactive”. In the case of `COc1ccc(/C=C(\C#N)C(=O)N2COCC2(C)C)cc1`, the outcome is reported as “inactive”. In the case of `COc1ccc(NC(=O)CN(C)S(=O)(=O)c2ccc(C)cc2)c([N+](=O)[O-])c1`, the outcome is reported as “inactive”. With `C=CCc1cccc2cc(C(=O)Nc3ccc(NC(C)=O)cc3)c(=O)oc12` the outcome was “inactive”. With `COC(=O)c1cc(NC(=O)Nc2cc(OC)ccc2OC)cc(C(=O)OC)c1` the outcome was “inactive”. For `N=C1/C(=C\c2ccc(Br)o2)C(=O)N=C2SC(CC(=O)N3CCCCC3)=NN12`, the outcome was “inactive”. In the case of `COc1ccc(/C=C2\N=C(C(C)(C)C)OC2=O)c(OC)c1`, the outcome is reported as “inactive”. In the case of `O=C(c1ccccc1F)N(Cc1cccs1)C1CCS(=O)(=O)C1` (stereo not given), the outcome is reported as “inactive”. In the case of `Cc1ccc(C(=O)Nc2ccc(Cl)cc2C(F)(F)F)c(Cl)c1`, the outcome is reported as “inactive”. With `CCC1=[N+]([O-])C(C)(/C(C)=N\O)N(O)C1(C)C` (stereo not given) the outcome was “inactive”. In the case of `COc1cc(NC(=O)c2[nH]c(C)c(C(C)=O)c2C)cc(OC)c1OC`, the outcome is reported as “inactive”. In the case of `COc1ccc(C2SCCN2S(=O)(=O)c2ccccc2)cc1` (stereo not given), the outcome is reported as “inactive”. With `COc1ccc(NC(=O)C2Cc3c(-c4ccc(Cl)cc4)ccnc3O2)cc1` (stereo not given) the outcome was “inactive”. With `O=C(O)CC1S/C(=N/N=C/c2ccc(-c3ccccc3[N+](=O)[O-])o2)NC1=O` (stereo not given) the outcome was “inactive”. For `CCN1C(=O)/C(=C\c2ccc(-c3ccc([N+](=O)[O-])cc3OC)o2)SC1=Nc1cccc(C(=O)O)c1`, the outcome was “inactive”. For `Nc1ccc2c(c1)OCCOCCOCCOCCOCCO2`, the outcome was “inactive”. With `CCCOc1ccc(C(C)=O)cc1CC(C(N)=O)C(N)=O` the outcome was “inactive”. With `COc1ccc2c(c1)Cc1sc(NC(=O)c3ccccc3)nc1-2` the outcome was “inactive”. With `NC(=O)c1nsc(C(=O)N(c2ccccc2)C(C(=O)NCC2CCCO2)c2ccc3ncccc3c2)c1N` (stereo not given) the outcome was “inactive”. `O=C(NCCc1ccccn1)C1CCCN1S(=O)(=O)c1ccc(Cl)cc1` (stereo not given) was tested, and the outcome was “inactive”. In the case of `CCOC(=O)C1CCCN(C(=O)c2ccc(S(=O)(=O)Nc3ccccc3OC)cc2)C1` (stereo not given), the outcome is reported as “inactive”. In the case of `O=C(Nc1ccc(S(=O)(=O)Nc2ncccn2)cc1)C1CC(=O)N(c2ccc(Cl)cc2)C1` (stereo not given), the outcome is reported as “inactive”. With `Cn1c(SCC(=O)Nc2ccc3c(c2)OCCO3)nnc1-c1ccncc1` the outcome was “inactive”. With `CCOC(=O)c1cccc(P(C)(C)=O)c1` the outcome was “inactive”. In the case of `COc1ccccc1NC(=O)c1ccc(NC(=O)C2COc3ccccc3O2)cc1` (stereo not given), the outcome is reported as “inactive”. In the case of `C=CC[n+]1c(-c2ccc(Cl)cc2Cl)csc1Nc1c(C)n(C)n(-c2ccccc2)c1=O`, the outcome is reported as “inactive”. For `S=C(Nc1cccnc1)Nc1cccc2cnccc12`, the outcome was “inactive”. In the case of `CCN(C(=S)Nc1cccnc1)c1cccc2ccccc12`, the outcome is reported as “inactive”. For `O=c1c2ccccc2nnn1CSc1nc2ccccc2c(=O)n1CCCO`, the outcome was “inactive”. With `O=C(NC(=S)Nc1ccccc1N1CCCC1)c1ccco1` the outcome was “inactive”. With `Cc1cc2c(OCC(O)CNC3CCCCC3)cccc2[nH]1` (stereo not given) the outcome was “inactive”. `CC1=CS(=O)(=O)CC1Sc1ncn[nH]1` (stereo not given) was tested, and the outcome was “inactive”. `COc1cccc(CNc2cccc3cccnc23)c1O` was tested, and the outcome was “inactive”. `Oc1ccc(CNc2ccccc2O)cc1` was tested, and the outcome was “inactive”. In the case of `Cc1ccccc1N(C(=O)c1snc(C(N)=O)c1N)C(C)C(=O)NC1CCCCC1` (stereo not given), the outcome is reported as “inactive”. `CC(=O)Nc1ccc(NCc2ccc(C)s2)cc1` was tested, and the outcome was “inactive”. With `CCOc1c(O)ccc(/C=C2\SC(=S)NC2=O)c1[N+](=O)[O-]` the outcome was “inactive”. With `Cc1ccc(Cl)c(OCC(=O)Nc2cc(S(=O)(=O)N3CCOCC3)ccc2N2CCCC2)c1` the outcome was “inactive”. With `COc1ccc(CN(C(=O)CN2C(=O)NC3(CCC(C)CC3)C2=O)C(C)Cc2cccs2)cc1` (stereo not given) the outcome was “inactive”. `c1ccc(-c2nc(N3CCOCC3)c3ccccc3n2)nc1` was tested, and the outcome was “inactive”. `CCc1nnc(NC(=O)COc2ccc3c(c2)OCO3)s1` was tested, and the outcome was “inactive”. For `CN1CCCCc2c1nc1ccccc1c2N` (tested in a mixture with another compound), the outcome was “inactive”. With `COc1cc(/C=C/C(=O)OCC(=O)NNC(=O)c2cc(Cl)ccc2OC)ccc1O` the outcome was “inactive”. For `Cc1cc(OCC(=O)Nc2ccccc2N2CCCCC2)ccc1C(C)C`, the outcome was “inactive”. With `COc1ccccc1/C=N/Nc1cc(C)nc(N2CCOCC2)n1` the outcome was “inactive”. For `FC(F)(F)c1ccc(N/N=C/c2cccnc2)nc1`, the outcome was “inactive”. For `N#Cc1cc(-c2ccccc2)cnc1Sc1ccc(Cl)cc1`, the outcome was “inactive”. `CN1CC2(Cc3c1ccc1ccccc31)C(=O)OC(C)(C)OC2=O` was tested, and the outcome was “inactive”. For `Cc1cc(=O)cc(C)n1-c1ccc(O)cc1`, the outcome was “inactive”. With `CC1=NOC(=O)/C1=C\c1ccc(-c2ccc(Cl)c(C(=O)O)c2)o1` the outcome was “inactive”. With `CSc1ncccc1C(=O)OCC(=O)N1CC2(C)CC1CC(C)(C)C2` (stereo not given) the outcome was “inactive”.
